Measured values taken from PubChem BioAssay AID1159580 (chemical genetic matrix, 2015).
Hit rate of the full screen: of about 5,500 compounds, about 2,000 (36%) were called active. Inconclusive results (about 18%) are left out. No stated cut-off is given here; in the data, active means normalized growth mostly below about 0.91 (no sharp cut-off); inconclusive means no clear call, values can overlap the other calls; inactive means mostly above about 0.92. This is one part of the list.

Test: chemical genetic growth profiling, strain panel (AID 1159580);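 further: tested at 20 µM; growth read once vehicle control cultures reached saturation at 30 °C; 1 = growth at the plate median or of vehicle wells; lower values mean less growth of the strain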
Conditions: growth OD

Measured: normalized growth

CC(=O)S[C@@H]1CC2=CC(=O)CC[C@]2(C)[C@H]2CC[C@@]3(C)[C@@H](CC[C@@]34CCC(=O)O4)C12 (stereo not given in full)
inactive: S. cerevisiae deletion strains, locus YJR043C, strain POL32, hits give low values 1.01 | S. cerevisiae deletion strains, locus YJR066W, strain TOR1, hits give low values 0.981 | S. cerevisiae deletion strains, locus YJR075W, strain HOC1, hits give low values 1.01 | S. cerevisiae deletion strains, locus YKL009W, strain mrt4, hits give low values 1.01 | S. cerevisiae deletion strains, locus YKL068W, hits give low values 1.01 | S. cerevisiae deletion strains, locus YKL085W, strain MDH1 (second series), hits give low values 1.01 | S. cerevisiae deletion strains, locus YKL085W, strain MDH1, hits give low values 1.01 | S. cerevisiae deletion strains, locus YKL160W, strain elf1, hits give low values 1.03 | S. cerevisiae deletion strains, locus YKL190W, strain CNB1, hits give low values 0.995 | S. cerevisiae deletion strains, locus YKR001C, strain vps1, hits give low values 1.03 | S. cerevisiae deletion strains, locus YKR026C, strain gcn3, hits give low values 1.01 | S. cerevisiae deletion strains, locus YKR091W, strain srl3, hits give low values 1.01 | S. cerevisiae deletion strains, locus YLL001W, strain dnm1, hits give low values 1.05 | S. cerevisiae deletion strains, locus YLL026W, hits give low values 1.01 | S. cerevisiae deletion strains, locus YLL041C, strain sdh2, hits give low values 1.01 | S. cerevisiae deletion strains, locus YLR027C, strain aat2, hits give low values 1.02 | S. cerevisiae deletion strains, locus YLR039C, strain RIC1, hits give low values 1.02 | S. cerevisiae deletion strains, locus YLR058C, strain SHM2, hits give low values 1 | S. cerevisiae deletion strains, locus YLR102C, strain apc9, hits give low values 1.02 | S. cerevisiae deletion strains, locus YLR113W, strain HOG1, hits give low values 1.03 | S. cerevisiae deletion strains, locus YLR221C, strain rsa3, hits give low values 0.984 | S. cerevisiae deletion strains, locus YLR258W, strain gsy2, hits give low values 0.997 | S. cerevisiae deletion strains, locus YLR262C, strain YPT6 (second series), hits give low values 1.03 | S. cerevisiae deletion strains, locus YLR262C, strain YPT6, hits give low values 1.04 | S. cerevisiae deletion strains, locus YLR268W, strain sec22, hits give low values 1.03 | S. cerevisiae deletion strains, locus YLR320W, strain mms22, hits give low values 0.975 | S. cerevisiae deletion strains, locus YLR330W, strain CHS5, hits give low values 1.01 | S. cerevisiae deletion strains, locus YLR342W, strain FKS1 (second series), hits give low values 1 | S. cerevisiae deletion strains, locus YLR342W, strain FKS1, hits give low values 1.05 | S. cerevisiae deletion strains, locus YLR357W, strain rsc2, hits give low values 1.06 | S. cerevisiae deletion strains, locus YLR370C, strain arc18, hits give low values 1.02 | S. cerevisiae deletion strains, locus YLR371W, strain rom2, hits give low values 1.03 | S. cerevisiae deletion strains, locus YLR384C, strain iki3, hits give low values 1.01 | S. cerevisiae deletion strains, locus YLR418C, strain cdc73, hits give low values 1.03 | S. cerevisiae deletion strains, locus YML016C, strain PPZ1, hits give low values 1 | S. cerevisiae deletion strains, locus YML032C, strain rad52, hits give low values 1.02 | S. cerevisiae deletion strains, locus YML120C, strain ndi1, hits give low values 1.02 | S. cerevisiae deletion strains, locus YML124C, strain tub3, hits give low values 1.04 | S. cerevisiae deletion strains, locus YMR058W, strain fet3, hits give low values 1.01 | S. cerevisiae deletion strains, locus YMR078C, strain ctf18, hits give low values 1.03 | S. cerevisiae deletion strains, locus YMR125W, strain sto1, hits give low values 1.01 | S. cerevisiae deletion strains, locus YMR129W, hits give low values 1.01 | S. cerevisiae deletion strains, locus YMR205C, strain PFK2, hits give low values 1.02 | S. cerevisiae deletion strains, locus YMR223W, strain ubp8, hits give low values 1.03 | S. cerevisiae deletion strains, locus YMR231W, strain pep5, hits give low values 1.01 | S. cerevisiae deletion strains, locus YMR307W, strain GAS1, hits give low values 0.999 | S. cerevisiae deletion strains, locus YNL067W, strain RPL9B, hits give low values 1.01 | S. cerevisiae deletion strains, locus YNL071W, strain lat1, hits give low values 1.01 | S. cerevisiae deletion strains, locus YNL183C, strain NPR1, hits give low values 0.977 | S. cerevisiae deletion strains, locus YNL209W, strain ssb2, hits give low values 1.01 | S. cerevisiae deletion strains, locus YNL233W, strain BNI4, hits give low values 1.01 | S. cerevisiae deletion strains, locus YNL248C, strain rpa49, hits give low values 0.97 | S. cerevisiae deletion strains, locus YNL250W, strain rad50, hits give low values 1.02 | S. cerevisiae deletion strains, locus YNL271C, strain bni1, hits give low values 1.04 | S. cerevisiae deletion strains, locus YNL298W, strain CLA4, hits give low values 1.04 | S. cerevisiae deletion strains, locus YNL307C, strain MCK1, hits give low values 1.04 | S. cerevisiae deletion strains, locus YNL322C, strain KRE1 (second series), hits give low values 1 | S. cerevisiae deletion strains, locus YNL322C, strain KRE1, hits give low values 1 | S. cerevisiae deletion strains, locus YNR049C, strain mso1, hits give low values 1.01 | S. cerevisiae deletion strains, locus YNR052C, strain pop2, hits give low values 1.02 | S. cerevisiae deletion strains, locus YOL006C, strain TOP1, hits give low values 0.994 | S. cerevisiae deletion strains, locus YOL012C, strain htz1 1.16 | S. cerevisiae deletion strains, locus YOL147C, strain pex11, hits give low values 1.02 | S. cerevisiae deletion strains, locus YOR001W, strain rrp6, hits give low values 1.03 | S. cerevisiae deletion strains, locus YOR061W, strain CKA2, hits give low values 1 | S. cerevisiae deletion strains, locus YOR069W, strain VPS5, hits give low values 1 | S. cerevisiae deletion strains, locus YOR070C, strain gyp1, hits give low values 0.996 | S. cerevisiae deletion strains, locus YOR080W, strain dia2, hits give low values 1.03 | S. cerevisiae deletion strains, locus YOR083W, strain WHI5, hits give low values 1 | S. cerevisiae deletion strains, locus YOR106W, strain vam3, hits give low values 1.04 | S. cerevisiae deletion strains, locus YOR136W, strain idh2, hits give low values 1.03 | S. cerevisiae deletion strains, locus YOR144C, strain elg1, hits give low values 1.01 | S. cerevisiae deletion strains, locus YOR184W, strain ser1, hits give low values 1.03 | S. cerevisiae deletion strains, locus YOR231W, strain MKK1, hits give low values 1.02 | S. cerevisiae deletion strains, locus YOR265W, strain rbl2, hits give low values 1.01 | S. cerevisiae deletion strains, locus YOR270C, strain vph1, hits give low values 0.968 | S. cerevisiae deletion strains, locus YOR290C, strain snf2, hits give low values 0.977 | S. cerevisiae deletion strains, locus YOR316C, strain cot1, hits give low values 1.03 | S. cerevisiae deletion strains, locus YPL051W, strain arl3, hits give low values 1.01 | S. cerevisiae deletion strains, locus YPL078C, strain atp4, hits give low values 1.04 | S. cerevisiae deletion strains, locus YPL106C, strain sse1, hits give low values 0.985 | S. cerevisiae deletion strains, locus YPL240C, strain hsp82, hits give low values 1 | S. cerevisiae deletion strains, locus YPL241C, strain CIN2, hits give low values 1 | S. cerevisiae deletion strains, locus YPL256C, strain CLN2, hits give low values 1.09 | S. cerevisiae deletion strains, locus YPR119W, strain clb2, hits give low values 1.03 | S. cerevisiae deletion strains, locus YPR141C, strain kar3, hits give low values 1.03 | S. cerevisiae deletion strains, locus YPR163C, strain tif3, hits give low values 1.04 | S. cerevisiae deletion strains, locus YPR167C, strain met16, hits give low values 1.03 | S. cerevisiae deletion strains, strain wtn01, hits give low values 1.03 | S. cerevisiae strains, strain wild type, hits give low values 1
